Results from the supplement of paper PMC11628255, “Interference of metal ions on the bioluminescent signal of firefly, Renilla, and NanoLuc luciferases in high-throughput screening assays” (Frontiers in Chemistry, 2024).
± gives the standard deviation of the averaged measurements.

Test system: Renilla luciferase (RLuc)
Test: residual bioluminescent signal relative to negative control without GSH; higher = less interference (more residual luciferase signal)
Settings: screening conditions buffer
Procedure: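 Selected metal salts at 3-4 concentrations tested on purified FLuc, NLuc or RLuc in screening buffer with 0, 0.2 or 2 mM glutathione added; 10 min enzyme pre-incubation at RT, luminescence 10 min after substrate. Signal normalised to negative control without GSH (% N_VALUE); triplicate wells.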

[1] = metal salt concentration 1 mM, glutathione 0 mM
[2] = metal salt concentration 1 mM, glutathione 0.2 mM
[3] = metal salt concentration 1 mM, glutathione 2 mM

Compound | residual bioluminescent signal (metal salt concentration 0.005 mM, glutathione 0 mM) [%] | residual bioluminescent signal (metal salt concentration 0.005 mM, glutathione 0.2 mM) [%] | residual bioluminescent signal (metal salt concentration 0.005 mM, glutathione 2 mM) [%] | residual bioluminescent signal (metal salt concentration 0.536 mM, glutathione 0 mM) [%] | residual bioluminescent signal (metal salt concentration 0.536 mM, glutathione 0.2 mM) [%] | residual bioluminescent signal (metal salt concentration 0.536 mM, glutathione 2 mM) [%] | residual bioluminescent signal [1] [%] | residual bioluminescent signal [2] [%] | residual bioluminescent signal [3] [%] | residual bioluminescent signal (metal salt concentration 5 mM, glutathione 0 mM) [%] | residual bioluminescent signal (metal salt concentration 5 mM, glutathione 0.2 mM) [%] | residual bioluminescent signal (metal salt concentration 5 mM, glutathione 2 mM) [%] | residual bioluminescent signal (metal salt concentration 0.02 mM, glutathione 0 mM) [%] | residual bioluminescent signal (metal salt concentration 0.02 mM, glutathione 0.2 mM) [%] | residual bioluminescent signal (metal salt concentration 0.02 mM, glutathione 2 mM) [%] | residual bioluminescent signal (metal salt concentration 0.118 mM, glutathione 0 mM) [%] | residual bioluminescent signal (metal salt concentration 0.118 mM, glutathione 0.2 mM) [%] | residual bioluminescent signal (metal salt concentration 0.118 mM, glutathione 2 mM) [%] | residual bioluminescent signal (metal salt concentration 0.5 mM, glutathione 0 mM) [%] | residual bioluminescent signal (metal salt concentration 0.5 mM, glutathione 0.2 mM) [%] | residual bioluminescent signal (metal salt concentration 0.5 mM, glutathione 2 mM) [%]
[Cl][Fe]([Cl])[Cl] [iron(III) chloride] | 115 ± 9.3 | 116 ± 14 | 161 ± 26 | 36.6 ± 8 | 53 ± 4.8 | 101 ± 13 | 33.4 ± 2 | 39.3 ± 5.5 | 48.9 ± 13 | 2.29 ± 1.6 | 0.915 ± 0.4 | 2.06 ± 1.4 | – | – | – | – | – | – | – | – | –
[Cl][Fe][Cl] [iron(II) chloride] | – | – | – | – | – | – | 12.3 ± 4.2 | 18.7 ± 10 | 32 ± 11 | – | – | – | 86.2 ± 14 | 91.9 ± 18 | 122 ± 5.5 | 47.6 ± 13 | 56.5 ± 11 | 75.7 ± 7.6 | 16.5 ± 3.1 | 22.9 ± 4.2 | 31.1 ± 5.1
